From PubChem BioAssay (NCI)
Compounds without any hit were thinned out: in the full panel of roughly 83,000, 20% have a hit.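 Percent growth is the endpoint: 0 to 100 indicates growth inhibition (40 means 60% inhibition), 0 means no net growth, and negative values indicate cell death.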 Activity calls are given as the source filed them. How the source made its calls: active means growth percent below 10; inactive means the rest.

Test system: TK-10 renal
Experiment: NCI-60 one-dose screen, 48 h (100 = growth as untreated, 0 = no growth, -100 = all killed)
Settings: 10 µM unless noted

Row | SMILES | growth
1 | CCCCCN(CCCCC)CC(O)c1cc(C)c2ccc3cc(C(C)C)ccc3c2c1 (configuration not stated) | 75.5% (inactive)
2 | CN(Cc1ccccc1)c1nc(Cl)c(C2CC(c3ccccc3)=NN2c2ccccc2)s1 (configuration not stated) | 115% (inactive)
3 | COC(=O)c1ccc(NC(=O)Nc2ccc(C(=O)OC)cc2)cc1 | 101% (inactive)
4 | C=C1C(=O)O[C@H]2[C@H]1CC/C(COC(=O)NCc1ccc(Cn3c(=O)sn(-c4ccc(C#N)cc4)c3=O)cc1)=C\CC[C@@]1(C)O[C@@H]21 | 48.9% (inactive)
5 | NS(=O)(=O)c1ccc(-c2cc(-c3nnc(SCC(=O)Nc4ccc(C(=O)/C=C/c5ccc(Cl)cc5)cc4)n3-c3ccccc3)c3ccccc3n2)cc1 | 96.4% (inactive)
6 | CO[C@H](C(=O)[C@@H](O)[C@@H](C)O)[C@@H]1Cc2cc3cc(O[C@H]4C[C@@H](O[C@H]5C[C@@H](O)[C@H](O)C(C)O5)[C@H](O)C(C)(O)O4)cc(O)c3c(O)c2C(=O)[C@H]1O[C@H]1C[C@@H](O[C@H]2C[C@@H](O[C@H]3C[C@@H](OC)[C@H](O)C(C)O3)[C@@H](O)C(C)O2)[C@H](O)C(C)O1 (some centres not stated) | 37% (inactive)
7 | COc1ccc(/C=C(/C(=O)n2cnnn2)c2cc(OC)c(OC)c(OC)c2)cc1 | 44.9% (inactive)
8 | COc1cccc(/C=N/NC(=O)c2ccccc2N2CCCC2)c1O | 74.9% (inactive)
9 | CN1CCN(c2ccc(NC(=O)c3cncnc3Nc3ccc(OCc4cccc(F)c4)c(Cl)c3)cc2)CC1 | 103% (inactive)
10 | C=C1C(=O)O[C@H]2[C@H]1CC/C(CNC(=O)c1c[nH]c3ccc(F)cc13)=C\CC[C@@]1(C)O[C@@H]21 | -51.7% (active)
11 | Cc1ncc(C(=O)Nc2ccc(CN3CCN(C)CC3)c(C(F)(F)F)c2)cc1C#Cc1cnc(N)c2ncccc12 | 46.3% (inactive)
12 | CCNC(=O)Oc1ccc(/C(=C(/CC)Cc2ccccc2)c2ccc(OCCN3CCCC3)cc2)cc1 | 91.2% (inactive)
13 | CCOC(=O)c1ccccc1-c1c2ccc(=[N+](C)C)cc-2oc2cc(N(C)C)ccc12 | 32% (inactive)
14 | O=C(Nc1ncc(Cc2ccccc2)s1)c1ccc2c(c1)OCCCO2 | 55.9% (inactive)
15 | CCCCNc1cc(-c2cn[nH]c2-c2cc(C)cc(OC)c2)nc(-c2cccnc2)n1 | 97.2% (inactive)
16 | C=C1CC[C@@H]2[C@](C)(COC(C)=O)[C@H](OC(C)=O)CC[C@@]2(C)[C@@H]1CC(Nc1ccc(S(=O)(=O)NC(C)=O)cc1)C1=CCOC1=O (some centres not stated) | 2.78% (active)

Row | SMILES | growth
17 | C/C=C(\C)C(=O)N[C@H]1C(O)C[C@]2(C)C3CC[C@@]4(C)C(CC[C@@H]4C(C)N(C)C)C3CCC2C1O (some centres not stated) | 109% (inactive)
18 | O=C(O)COc1ccc(Cl)c(Cl)c1 | 116% (inactive)
19 | NS(=O)(=O)c1ccc(C(=O)NN2C(=O)c3c(Br)c(Br)c(Br)c(Br)c3C2=O)cc1 | 112% (inactive)
20 | CS(=O)(=O)c1ccc(NC(=O)c2ccccc2)nc1 | 93.5% (inactive)
21 | FC(F)(F)Oc1cccc(-c2cnc3ccc(-c4ccncc4)nn23)c1 | 17.3% (inactive)
22 | Cc1ccc2c(-n3nc(C#N)c(C#N)c3N)cc(=O)[nH]c2c1 | 108% (inactive)
23 | CCOC(=O)c1c(C)nc2c(c1N)CC(=O)N2Cc1ccc(OC)cc1 | 0.0562% (active)
24 | COc1cccc(CCNc2ncnc3c2ncn3Cc2nnc3c4ccccc4c(Cl)nn23)c1 | 67.4% (inactive)
25 | C=C1C(=O)O[C@H]2[C@H]1CC/C(COC(=O)c1ccc(C(=O)O)s1)=C\CC[C@@]1(C)O[C@@H]21 | 13.1% (inactive)
26 | O=S(=O)(Nc1cc(Sc2cccc3cccnc23)c(O)c2ccccc12)c1ccccc1 | 23.4% (inactive)
27 | CCOC(=O)c1nn(CC(O)c2ccccc2)c(NC(=O)Nc2cccc(F)c2)c1C (configuration not stated) | 105% (inactive)
28 | Cn1ccc(=O)nc1 | 94.9% (inactive)
29 | CNCc1cccc2c1OCCOCCOCCNS(=O)(=O)c1ccc(cc1)-c1cnc(N)c(n1)C(=O)N2 | 41.7% (inactive)
30 | C=C(C)[C@@H]1CC[C@]2(C(=O)N3CCN(C)CC3)CC[C@]3(C)[C@H](CC[C@@H]4[C@@]5(C)CC[C@H](OC(=O)c6ccccc6C(=O)O)C(C)(C)[C@@H]5CC[C@]43C)[C@@H]12 | 106% (inactive)
31 | CCNc1ccc(-c2nc3ccccc3n3cccc23)cc1 | 82.7% (inactive)
32 | CSc1nc(C)c([N+](=O)[O-])c(N)n1 | 89.4% (inactive)
